In PubChem BioAssay (NCI):
This is part of a sample that, as a whole, favours compounds with a hit. Of some 83,000 tested, about 20% had one in any assay.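 How to read the values: 0–100, growth inhibition (40 = 60% inhibited); 0, no net growth; -100 to 0, cell death (-40 = 40% of starting cells died; -100 = all dead).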 Activity calls are given as the source filed them. The calls were made as follows: active = growth percent below 10; inactive = the rest.

Experiments:
Assay in all cases: NCI-60 one-dose screen, 48 h (100 = growth as untreated, 0 = no growth, -100 = all killed)
SK-MEL-2 melanoma = settings: 10 µM unless noted
EKVX NSCLC = settings: 10 µM unless noted
SN12C renal = settings: 10 µM unless noted
UO-31 renal = settings: 10 µM unless noted
TK-10 renal = settings: 10 µM unless noted
ACHN renal = settings: 10 µM unless noted
A498 renal = settings: 10 µM unless noted
CCRF-CEM leukemia = settings: 10 µM unless noted
MOLT-4 leukemia = settings: 10 µM unless noted
SR leukemia = settings: 10 µM unless noted
RPMI-8226 leukemia = settings: 10 µM unless noted
OVCAR-8 ovarian = settings: 10 µM unless noted
OVCAR-5 ovarian = settings: 10 µM unless noted
SK-OV-3 ovarian = settings: 10 µM unless noted
IGROV1 ovarian = settings: 10 µM unless noted
OVCAR-3 ovarian = settings: 10 µM unless noted
HS 578T breast = settings: 10 µM unless noted
NCI/ADR-RES ovarian = settings: 10 µM unless noted
OVCAR-4 ovarian = settings: 10 µM unless noted
CAKI-1 renal = settings: 10 µM

Measured: growth

CC(=O)NC(C)(C)C(=O)N[C@@H](C)C(=O)NC(C)(C)C(=O)N[C@@H](C)C(=O)NC(C)(C)C(=O)N[C@@H](C)C(=O)N[C@@H](CCC(N)=O)C(=O)NC(C)(C)C(=O)N[C@H](C(=O)NC(C)(C)C(=O)NCC(=O)N[C@@H](CC(C)C)C(=O)NC(C)(C)C(=O)N1CCC[C@H]1C(=O)N[C@H](C(=O)NC(C)(C)C(=O)NC(C)(C)C(=O)N[C@@H](CCC(N)=O)C(=O)N[C@@H](CCC(N)=O)C(=O)N[C@H](CO)CC1CCCCC1)C(C)C)C(C)C
inactive: EKVX NSCLC 52% [5 µM] | SN12C renal 21.2% [5 µM] | UO-31 renal 53.1% [5 µM] | TK-10 renal 38.8% [5 µM] | ACHN renal 72.2% [5 µM] | A498 renal 52.3% [5 µM] | CCRF-CEM leukemia 55.6% [5 µM] | MOLT-4 leukemia 55.1% [5 µM] | SR leukemia 43.6% [5 µM] | OVCAR-8 ovarian 44.2% [5 µM] | OVCAR-5 ovarian 55.1% [5 µM] | SK-OV-3 ovarian 45.1% [5 µM] | IGROV1 ovarian 49.3% [5 µM] | OVCAR-3 ovarian 35% [5 µM] | HS 578T breast 62.1% [5 µM] | NCI/ADR-RES ovarian 96.9% [5 µM]
active: SK-MEL-2 melanoma 5.52% [5 µM] | RPMI-8226 leukemia -3.49% [5 µM]

CC(C)C[C@H]1C(=O)O[C@H](C(C)C)C(=O)N(C)[C@@H](C(C)C)C(=O)O[C@H](C(C)C)C(=O)N(C)[C@@H](C(C)C)C(=O)O[C@H](C(C)C)C(=O)N1C
inactive: EKVX NSCLC 22.6% | TK-10 renal 11.9% | ACHN renal 10% | CCRF-CEM leukemia 11.3% | SR leukemia 14.4% | OVCAR-8 ovarian 16% | OVCAR-5 ovarian 17.7% | OVCAR-4 ovarian 18.3% | IGROV1 ovarian 37% | OVCAR-3 ovarian 17.6% | HS 578T breast 38.2%
active: SK-MEL-2 melanoma -17.8% | SN12C renal 8.19% | UO-31 renal -9.26% | A498 renal -6.04% | MOLT-4 leukemia 0.456% | RPMI-8226 leukemia -11.1% | SK-OV-3 ovarian -9.29% | NCI/ADR-RES ovarian -1.7%

CC[C@@](C)(NC(=O)C(C)(C)NC(=O)[C@@H](NC(=O)[C@@H]1CCCN1C(=O)C(C)(C)NC(=O)[C@H](CC(C)C)NC(=O)CNC(=O)C(C)(C)NC(=O)[C@@H](NC(=O)C(C)(C)NC(=O)[C@H](CCC(N)=O)NC(=O)[C@H](C)NC(=O)C(C)(C)NC(=O)[C@H](C)NC(=O)C(C)(C)NC(=O)[C@@H]1CCCN1C(=O)C(C)(C)NC(C)=O)C(C)C)C(C)C)C(=O)N[C@@H](CCC(N)=O)C(=O)N[C@@H](CCC(N)=O)C(=O)N[C@H](CO)Cc1ccccc1
active: SK-MEL-2 melanoma -9.91% [4.25 µM] | MOLT-4 leukemia 8.53% [4.25 µM] | RPMI-8226 leukemia -10.5% [4.25 µM]
inactive: EKVX NSCLC 71.6% [4.25 µM] | SN12C renal 12.8% [4.25 µM] | UO-31 renal 89.5% [4.25 µM] | TK-10 renal 90% [4.25 µM] | ACHN renal 107% [4.25 µM] | A498 renal 54.9% [4.25 µM] | CCRF-CEM leukemia 35.6% [4.25 µM] | SR leukemia 22.2% [4.25 µM] | OVCAR-8 ovarian 94.5% [4.25 µM] | OVCAR-5 ovarian 44.9% [4.25 µM] | OVCAR-4 ovarian 59.2% [4.25 µM] | SK-OV-3 ovarian 31.3% [4.25 µM] | IGROV1 ovarian 42.6% [4.25 µM] | OVCAR-3 ovarian 14.6% [4.25 µM] | HS 578T breast 52.1% [4.25 µM] | NCI/ADR-RES ovarian 100% [4.25 µM]

O=c1oc2ccc(-c3ccc(F)cc3F)cc2c(=O)n1-c1cccc(C(F)(F)F)c1
active: SK-MEL-2 melanoma -12.5% | EKVX NSCLC 8.73% | SN12C renal 1.14% | UO-31 renal -18.5% | ACHN renal 4.3% | A498 renal -34.1% | MOLT-4 leukemia 5.65% | RPMI-8226 leukemia -12.9% | SK-OV-3 ovarian 0.403% | IGROV1 ovarian 8.17% | HS 578T breast -4.83% | NCI/ADR-RES ovarian 4%
inactive: TK-10 renal 15.4% | CCRF-CEM leukemia 22.6% | SR leukemia 18.4% | OVCAR-8 ovarian 12.4% | OVCAR-5 ovarian 10.4% | OVCAR-4 ovarian 13.4% | OVCAR-3 ovarian 10.9%

O=C1NC(=O)c2c1c1c3ccccc3ccc1c1[nH]c3ccccc3c21
inactive: EKVX NSCLC 11.1% | SN12C renal 17.3% | OVCAR-5 ovarian 49.6% | OVCAR-4 ovarian 25.8% | HS 578T breast 12.7%
active: SK-MEL-2 melanoma -12.5% | UO-31 renal -4.64% | TK-10 renal -4.05% | ACHN renal -2.53% | A498 renal -36.3% | CCRF-CEM leukemia 9.91% | MOLT-4 leukemia 3.16% | SR leukemia -9.49% | RPMI-8226 leukemia 1.6% | OVCAR-8 ovarian 6.43% | SK-OV-3 ovarian 2.2% | IGROV1 ovarian 9.53% | NCI/ADR-RES ovarian 0.105%

N#C/C(=C\c1ccc(-c2ccc(F)cc2)o1)C(=O)Nc1ncc(Cc2ccc(Cl)cc2Cl)s1
inactive: SK-MEL-2 melanoma 68.9% | A498 renal 72.1% | MOLT-4 leukemia 30.8% | RPMI-8226 leukemia 25.3% | OVCAR-5 ovarian 26% | SK-OV-3 ovarian 107% | HS 578T breast 10.7%
active: EKVX NSCLC 9.87% | SN12C renal -37.5% | UO-31 renal 2.72% | TK-10 renal -4.43% | ACHN renal 8.96% | CCRF-CEM leukemia 4.62% | OVCAR-8 ovarian 6.14% | OVCAR-4 ovarian -40.3% | IGROV1 ovarian -1.72% | NCI/ADR-RES ovarian 6.32%

COC1=C(c2ccccc2)C(=O)C(OC)=C(c2ccccc2)C1=O
active: MOLT-4 leukemia -7.74%
inactive: SK-MEL-2 melanoma 101% | EKVX NSCLC 99% | SN12C renal 102% | UO-31 renal 89.8% | TK-10 renal 107% | ACHN renal 117% | A498 renal 89.7% | CCRF-CEM leukemia 10.9% | SR leukemia 79.8% | RPMI-8226 leukemia 93.5% | OVCAR-8 ovarian 100% | OVCAR-5 ovarian 119% | OVCAR-4 ovarian 59.6% | SK-OV-3 ovarian 81.2% | IGROV1 ovarian 93.2% | OVCAR-3 ovarian 72.6% | HS 578T breast 96.8% | NCI/ADR-RES ovarian 102%

COc1ccc(C(=O)c2c(N)c(C#N)cn2-c2cccc(OC)c2)cc1
active: A498 renal -1.17% | NCI/ADR-RES ovarian 9.32%
inactive: SK-MEL-2 melanoma 28.8% | EKVX NSCLC 38.7% | SN12C renal 32.4% | UO-31 renal 33.8% | TK-10 renal 69.2% | ACHN renal 38.5% | CCRF-CEM leukemia 18.1% | MOLT-4 leukemia 29.3% | SR leukemia 27% | RPMI-8226 leukemia 22.1% | OVCAR-8 ovarian 34.2% | OVCAR-5 ovarian 56.9% | OVCAR-4 ovarian 63.1% | IGROV1 ovarian 32% | OVCAR-3 ovarian 30.3% | HS 578T breast 11%

Cc1cc(F)cc(NS(=O)(=O)c2ccc(-c3cnc(C4CC4)o3)cc2)c1
inactive: SK-MEL-2 melanoma 67% | EKVX NSCLC 34.3% | SN12C renal 44.8% | UO-31 renal 43.2% | TK-10 renal 53.5% | ACHN renal 44.4% | CCRF-CEM leukemia 20.8% | MOLT-4 leukemia 26.1% | SR leukemia 27.5% | OVCAR-8 ovarian 35.8% | OVCAR-5 ovarian 43% | OVCAR-4 ovarian 49.6% | SK-OV-3 ovarian 58.2% | IGROV1 ovarian 32.4% | HS 578T breast 34.1%
active: OVCAR-3 ovarian -10.1% | NCI/ADR-RES ovarian 6.6%

CC1OC(O[C@@H]2C(O)C(CO)OC(O[C@H]3COC(O[C@H]4CC[C@]5(C)[C@H]6CC[C@]78OC[C@@]9(CC[C@](C)(C=O)C[C@H]97)[C@H](O)C[C@@]8(C)[C@]6(C)CC[C@H]5C4(C)C)[C@@H](OC4OC(CO)[C@@H](O)[C@@H](O)[C@@H]4O)[C@@H]3O)[C@H]2OC2OC[C@@H](O)[C@@H](O)[C@@H]2O)[C@@H](O)[C@@H](O)[C@H]1O (stereo partly specified)
active: SK-MEL-2 melanoma -35.2% | UO-31 renal -93.6% | ACHN renal -82.2% | CAKI-1 renal -80.7% | A498 renal -89.3% | CCRF-CEM leukemia 4.93% | MOLT-4 leukemia -36% | SR leukemia -18.3% | OVCAR-5 ovarian -78.7% | OVCAR-4 ovarian -50.9% | SK-OV-3 ovarian -93.9% | HS 578T breast -36.9%
inactive: EKVX NSCLC 22.2% | TK-10 renal 29.5% | RPMI-8226 leukemia 32.9% | OVCAR-8 ovarian 27.1% | IGROV1 ovarian 43.8% | OVCAR-3 ovarian 79.4% | NCI/ADR-RES ovarian 46.1%

NS(=O)(=O)c1ccc(Nc2nc(N/N=C/c3ccc(F)cc3)nc(Nc3ccccc3)n2)cc1
active: SK-MEL-2 melanoma -9.45% | TK-10 renal 1.71%
inactive: EKVX NSCLC 62.7% | SN12C renal 50.3% | UO-31 renal 66.2% | ACHN renal 80.8% | MOLT-4 leukemia 21.8% | SR leukemia 57.7% | RPMI-8226 leukemia 50.6% | OVCAR-8 ovarian 29.4% | OVCAR-5 ovarian 75.3% | OVCAR-4 ovarian 55.5% | SK-OV-3 ovarian 71.2% | IGROV1 ovarian 43.5% | OVCAR-3 ovarian 30.4% | HS 578T breast 40.6% | NCI/ADR-RES ovarian 95.6%

O=C1c2c(c3c4cccnc4[nH]c3c3ccc4ccccc4c23)C(=O)N1CCN1CCCCC1
inactive: SK-MEL-2 melanoma 114% | EKVX NSCLC 78% | SN12C renal 45.2% | UO-31 renal 36.9% | TK-10 renal 104% | ACHN renal 20% | A498 renal 80.1% | CCRF-CEM leukemia 17.9% | SR leukemia 15.4% | RPMI-8226 leukemia 70.3% | OVCAR-8 ovarian 49.5% | OVCAR-5 ovarian 88.6% | SK-OV-3 ovarian 62.9% | IGROV1 ovarian 42.8% | HS 578T breast 105% | NCI/ADR-RES ovarian 41.2%
active: MOLT-4 leukemia 6.84%

COc1ccc(-c2oc3cc(O)cc(O)c3c(=O)c2OC)cc1O
inactive: SK-MEL-2 melanoma 13.2% | EKVX NSCLC 38.7% | UO-31 renal 26.2% | TK-10 renal 52.3% | ACHN renal 34.1% | CAKI-1 renal 14.9% | MOLT-4 leukemia 21.4% | SR leukemia 11% | RPMI-8226 leukemia 17.4% | OVCAR-8 ovarian 26.8% | OVCAR-5 ovarian 59.8% | OVCAR-4 ovarian 46.2% | SK-OV-3 ovarian 19.2% | IGROV1 ovarian 39.8% | HS 578T breast 11.2% | NCI/ADR-RES ovarian 15.4%
active: A498 renal -6.41% | CCRF-CEM leukemia 2.67% | OVCAR-3 ovarian -7.51%
